Screening data (PubChem)
TDP1 cell noCPT = qHTS for Inhibitors of human tyrosyl-DNA phosphodiesterase 1 (TDP1): qHTS in cells in absence of CPT | DT40 Tdp1-/- hTDP1 cells, no CPT, ATP luminescence, 48 h | 420,000 compounds, 15% hits | AID 686978, 2013 | Potency, µM (top dose mostly 46.2 µM), without a hit: top-dose activity change, negative = growth inhibition, most hits filed as inhibitors; further: potency means the concentration at half of the fitted maximal effect; on the % scale 0 is the no-effect control and ±100 the full control effect; nearly all actives have a fitted effect of over 55% in size
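Luminescent ATP content (CellTiter-Glo) served as the growth readout. Knockout chicken DT40 cells expressing human TDP1 were exposed to compounds without camptothecin for a minimum 48 hr at 37 °C.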
IL1B secr inh = qHTS for Inhibitors of Inflammasome Signaling: IL-1-beta AlphaLISA Primary Screen. THP-1 LPS/ATP IL-1B secretion, AlphaLISA, 16 h; stronger effect = lower value. activity change, % at 57.5 µM. 360,000 compounds, 4.7% hits. AID 743279, 2014; in the data active means activity change below about -50%; inconclusive means mostly about -30% to -49%; further: on the % scale 0 is the no-effect control and ±100 the full control effect
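Secreted IL-1B measured by AlphaLISA bead assay after 16 h compound exposure of THP-1 cells; compounds (final up to 57.5 uM) added 1 h before LPS (250 ng/mL) and ATP (1.25 mM) stimulation; lower signal means less secretion.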
TDP1 inh = qHTS Assay for Inhibitors of Tyrosyl-DNA Phosphodiesterase (TDP1); recombinant TDP1, AlphaScreen DNA substrate cleavage; 350,000 compounds, 0.28% hits; AID 485290, 2010; Potency, µM (series often up to 130 µM), for the others: at the highest dose activity change, negative = inhibition, usual class: inhibitors; further: potency means the concentration at half of the fitted maximal effect; on the % scale 0 is the no-effect control and ±100 the full control effect; nearly all actives have a fitted effect of over 40% in size
Target sequence (Q9NUW8 whole entry, looked up): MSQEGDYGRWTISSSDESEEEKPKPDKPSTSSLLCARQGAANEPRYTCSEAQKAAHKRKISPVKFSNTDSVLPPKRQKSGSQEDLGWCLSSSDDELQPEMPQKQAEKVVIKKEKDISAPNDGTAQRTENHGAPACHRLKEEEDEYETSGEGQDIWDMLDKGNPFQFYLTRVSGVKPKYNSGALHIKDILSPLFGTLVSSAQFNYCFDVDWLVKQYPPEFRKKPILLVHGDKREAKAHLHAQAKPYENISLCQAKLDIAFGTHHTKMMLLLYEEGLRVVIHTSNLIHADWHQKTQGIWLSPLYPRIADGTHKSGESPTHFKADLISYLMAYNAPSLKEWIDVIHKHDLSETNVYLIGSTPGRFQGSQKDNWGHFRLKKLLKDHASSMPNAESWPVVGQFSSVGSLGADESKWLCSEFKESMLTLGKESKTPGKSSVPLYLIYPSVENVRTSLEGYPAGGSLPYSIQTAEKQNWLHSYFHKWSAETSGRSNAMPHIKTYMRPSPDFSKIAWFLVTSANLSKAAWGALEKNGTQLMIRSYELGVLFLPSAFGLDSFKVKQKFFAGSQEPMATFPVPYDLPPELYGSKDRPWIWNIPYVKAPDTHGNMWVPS
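Signal: AlphaScreen proximity between streptavidin donor and anti-FITC acceptor beads on intact substrate. Reaction: Tdp1 1 nM, substrate 15 nM final, 5 min RT after 15 min compound preincubation.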
TGFb SMAD3 inh = qHTS for Inhibitors of TGF-b; HepG2 CAGA-GFP TGF-b/SMAD3 reporter, GFP fluorescence, 18 h; TGF-beta stimulated, 500 pg/mL final; Potency, µM (doses to about 46.1 µM), for inactives: top-dose activity, negative = inhibition, most hits filed as inhibitors; 410,000 compounds, 1.2% hits; further: potency means the concentration at half of the fitted maximal effect; on the % scale 0 is the no-effect control and ±100 the full control effect; nearly all actives have a fitted effect of over 65% in size
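Per well, imaged GFP fluorescence of HEPG2 CAGA-GFP cells gives the signal; cells get compound, then TGF-beta (500 pg/mL final), 18 h at 37 degrees C; %Activity versus -TGF-beta and +DMSO controls.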
DT40 TDP1 CPT = qHTS for Inhibitors of human tyrosyl-DNA phosphodiesterase 1 (TDP1): qHTS in cells in presence of CPT; chicken DT40 Tdp1-/-;hTDP1 cells + 20 nM CPT, ATP luminescence, 48 h; AID 686979, 2013; 420,000 compounds, 12% hits; Potency, µM (top dose mostly 46.2 µM), for the others: at the top dose activity change, negative = growth inhibition, most hits filed as inhibitors; further: potency means the concentration at half of the fitted maximal effect; on the % scale 0 is the no-effect control and ±100 the full control effect; nearly all actives have a fitted effect of over 55% in size
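Chicken DT40 Tdp1-/- cells stably complemented with human TDP1 were seeded at 400 cells/well in medium containing 20 nM camptothecin, exposed to pin-transferred compounds, and grown at 37 °C for at least 48 hr. Viability was read as ATP luminescence.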
HepG2 tox = qHTS for Inhibitors of TGF-b: Cytotox Counterscreen; 410,000 compounds, 0.76% hits; HepG2 CAGA-GFP viability, ATP luminescence, 18 h; Potency, µM (doses to about 46.1 µM), for the others: at the top dose activity change, negative = cytotoxicity, most hits filed as cytotoxic; further: potency means the concentration at half of the fitted maximal effect
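CellTiter-Glo luminescence gave cytotoxicity after 18 hours at 37 degrees C. The cells were HepG2 CAGA-GFP in 1% FBS DMEM, stimulated with 500 pg/mL TGF-beta after compound addition. %Activity was normalised to no-cell wells (complete cell-killing) and DMSO (no toxicity), and curves were fitted and classified.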
* marks the source's active call; other numbers are inactive results; ? = inconclusive; nt = not tested or not shown; ! = not active in a repeat; [ ] = another dose, or the depositor's remark. Sampled rows, rich in hits. Any-hit rate of the full collection: about 19%. Unless noted, the call rests on the fitted dose curve; in most records, active means well fitted curve in the direction sought with a large enough effect; inconclusive means small, poorly fitted or top-dose-only effect, or another doubt; inactive means no such curve, though single readings can be large; an effect the other way counts as inactive or inconclusive.

SMILES	TDP1 cell noCPT	IL1B secr inh	TDP1 inh	TGFb SMAD3 inh	DT40 TDP1 CPT	HepG2 tox
CCNC(=S)N1CCN(c2cccc(C(F)(F)F)c2)CC1	13µM*	-25	1%	0%	15µM*	3%
Cc1cc2oc3cc(NCCC4CCCN4C)ccc3c(=O)c2cc1C (centres undefined)	5.8µM*	-85*	nt	?	8.2µM*	-80%
O=C(Cn1c(=O)n(-c2ccc(F)c(Cl)c2)c(=O)c2sc3ccccc3c21)NC1CCCC1	-7%	nt	4%	18%	-3%	5%
Cc1ccc(S(=O)(=O)N[C@H]2COC(=O)C/C=C\[C@H](C)[C@@H](NS(=O)(=O)c3ccc(C)cc3)COC(=O)C/C=C\[C@@H]2C)cc1	nt	nt	4%[21 µM]	nt	nt	nt
CC(C)NC(=O)c1cc2cc(Br)ccc2oc1=O	23µM*	0	6%	-6%	?	-21%
COc1ccc(NC2CCCN(C(=O)c3cn(C)c4ccccc34)C2)cc1 (centres undefined)	4%	-6	7%	-2%	-16%	1%
COC1=CC(C)C2CC3OC(=O)CC4C(C)=C(OC)C(=O)C([C@]2(C)C1=O)[C@]34C (some centres undefined)	-3%	nt	9%[56.1 µM]	nt	18%	nt
Cc1oc(-c2ccccc2F)nc1CS(=O)(=O)CC(=O)N1CCOCC1	-18%	-9	5%	-4%	-8%	-14%
COc1ccc(-c2[nH]ncc2C(=O)NCc2ccccc2OC)cc1	-23%	nt	7%	nt	-1%	-5%
Cc1cccc(-c2c3c(nc4c2c(=O)n(C)c(=O)n4C)-c2ccccc2C3O)c1 (centres undefined)	4.6µM*	7	nt	7%	5.8µM*	6%
CNC[C@@H]1Oc2cc(Br)ccc2S(=O)(=O)N([C@@H](C)CO)C[C@H]1C	?	-15	nt	?	?	-1%
CC(C)(C)c1cc(OC(=O)C2CCCC2)ccc1O	3.7µM*	?	nt	?	5.2µM*	-54%
COc1ccc(-c2cc(C(=O)NCc3ccc(F)cc3)[nH]n2)c(C)c1	?	-8	nt	-5%	18µM*	-23%
CC(=O)C[C@@H](O)CC(=O)[C@@H]1OC(=O)[C@@H](C)C/C=C\Cc2ccccc21	8%	21	0%	11%	2%	7%
CCOc1cccc2sc(N3CCN(C(=O)c4ccc5c(c4)CCCC5)CC3)nc12	13µM*	nt	-3%	?	18µM*	-30%
CC1CCN(C(=O)c2cc3c(=O)n(C)c4ccccc4c3s2)CC1	?	nt	5%	-7%	12µM*	-26%
Fc1ccc(Nc2ncnc3ccccc23)cc1	-28%	-14	nt	-24%	?	-4%
CCOC(=O)c1ccc2c(c1)nc(SCc1cn3ccsc3n1)n2CC	16µM*	?	10%	?	?	-15%
O=C(Nc1ccccc1Cl)c1cc(S(=O)(=O)N2CCCC(C(=O)O)C2)ccc1F (centres undefined)	-32%	-8	4%	9%	-6%	-8%
O=[N+]([O-])/C(C(Cl)=C(Cl)Cl)=C(/Sc1ccccc1)N1CCCCC1	13µM*	-89*	3%	-33%	?	2%
Clc1cccc(-c2nnc(SC/C=C/c3ccccc3)n2Cc2ccco2)c1	?	-84*	-1%	?	21µM*	-27%
